Sampled rows, rich in hits. Any-hit rate of the full collection: about 3.1%.
proKLK7 act: activates the human kallikrein-7 zymogen; P49862; purified proKLK7, EDANS-DABCYL substrate fluorescence; 100% is mature enzyme control, 0% vehicle; activation, % at 7 µM; 0.9% of 370,000 active;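 active = activation above the mean of all tested compounds plus 3 SD, computed per campaign excluding outliers beyond control limits, cut at about 13% in these data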
Target sequence (P49862 whole entry, looked up): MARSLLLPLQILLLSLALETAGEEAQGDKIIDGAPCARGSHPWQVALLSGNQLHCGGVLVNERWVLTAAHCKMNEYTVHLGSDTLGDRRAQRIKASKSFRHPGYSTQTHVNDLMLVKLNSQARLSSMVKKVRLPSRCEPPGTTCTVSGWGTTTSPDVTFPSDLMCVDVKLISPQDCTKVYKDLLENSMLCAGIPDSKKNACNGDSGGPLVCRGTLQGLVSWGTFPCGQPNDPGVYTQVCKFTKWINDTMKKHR
Neddylation inh: blocks human cullin neddylation. P61081+Q13564. TR-FRET cullin neddylation, biochemical. calls only at 25 µM. 0.58% of 360,000 active; in the data active = inhibition above about 36%
MBD2 DNA inh: inhibitors of human MBD2 binding to methylated oligonucleotide; TR-FRET; inhibition, % at 4.4 µM; 0.31% of 370,000 active; AID 686964; in the data active = inhibition above about 13%
Rin1-Abl PPI inh: blocks binding of human Rin1 to Abl; TR-FRET Rin1/Abl binding, biochemical; inhibition, % at 7.35 µM; 0.4% of 360,000 active; in the data active = inhibition above about 5%, passing the limit was not always enough
LEDGF integ inh: blocks HIV-1 LEDGF/p75-dependent DNA integration | 0.64% of 370,000 active | inhibition, % at 3.7 µM | TR-FRET IN-LEDGF/p75 DNA integration, Eu/Cy5;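 active = inhibition above the screen-wide mean plus 3 SD, cut at about 13% in these data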;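 also: signal is the Cy5 over europium emission ratio at 671 and 618 nm; 0% = plate median of compound wells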
UHRF1 binding: blocks human UHRF1 binding to methylated DNA. 0.75% of 370,000 active. inhibition, % at 4.4 µM. Q96T88. UHRF1 binding to methylated oligo, TR-FRET. AID 687016; in the data active = inhibition above about 21%;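 also: UHRF1 SRA domain binding a hemimethylated CpG hairpin DNA probe; 0% = median of test compound wells and 100% = reference inhibitor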
* marks the source's active call; other numbers are inactive results; i = inactive; / = no result given; + = active, no number.

SMILES | proKLK7 act | Neddylation inh | MBD2 DNA inh | Rin1-Abl PPI inh | LEDGF integ inh | UHRF1 binding
COc1ccccc1C(=O)NC1CCCCN(Cc2ccc(Cl)cc2)C1=O (stereo not drawn) | 0.8 | / | 3.0 | / | -3.3 | 0.4
Cc1nn(-c2ccccc2)c(N)c1C1(O)C(=O)N(C(C)C)c2ccccc21 (stereo not drawn) | -0.3 | i | 0.6 | 3.0 | -2.2 | -1.6
COc1ccc(OC)c(-c2cc(C(=O)N/N=C/c3ccc(F)cc3)c3ccccc3n2)c1 | -4.6 | + | -1.6 | -1.5 | -4.0 | -1.1
Cc1ccc(SCCC(=O)Nc2ccccc2C(=O)NC(C)C)cc1 | -0.5 | i | 5.7 | 0.2 | 0.8 | 22.3*
CCN(CC)CCN(Cc1cc2cc3c(cc2[nH]c1=O)OCCO3)C(=S)NCCCOC | 5.4 | + | -3.7 | -1.9 | -0.1 | -2.8
CCN(CC)c1ccc(NS(=O)(=O)c2ccc(-c3ccc(=O)[nH]n3)o2)c(C)c1 | -0.6 | i | -1.3 | -3.1 | 14.8* | -6.4
CN(C(=O)c1ccc(NC(=O)Cc2ccc(NC(=O)C3CCN(C(=O)CCc4ccccc4)CC3)cc2)cc1)C1CCCC1 | -0.5 | i | -0.6 | -0.5 | -2.7 | 1.7
COc1ccc(CN2CCc3cc(OC)c(OC)cc3C2)cc1O | 0.5 | i | 5.6 | 4.1 | 0.0 | -4.3
CC(C)Cn1c(-c2cccs2)nc2ccccc21 | -0.1 | i | 3.8 | -4.7 | 1.5 | 2.6
O=C(Nc1sc2c(c1C(=O)NCCO)CCCC2)c1ccco1 | 0.4 | + | 0.1 | -1.4 | -0.1 | 2.1
O=C(Nc1ccccc1C(=O)O)c1cccc(NC(=O)c2ccccc2Br)c1 | 0.6 | i | 0.2 | 0.3 | 0.5 | -0.4
CCCCCN1CCCCC(NC(=O)c2ccc(F)cc2)C1=O (stereo not drawn) | -0.4 | / | -5.2 | / | 1.9 | -1.1
CCCCn1c(N)c(N(CCOC)C(=O)c2cc(Cl)nc3ccccc23)c(=O)[nH]c1=O | -0.3 | i | 3.3 | -2.8 | -1.6 | -0.8
Cc1ccc(C)c(NC(=O)CN(C)S(=O)(=O)c2cccc3cccnc23)c1 | -0.1 | i | 13.1 | -2.8 | -2.1 | 26.6*
Cc1nc(CSc2nnc3scc(-c4ccc(Cl)cc4)n23)cs1 | 0.4 | i | -4.0 | 3.4 | -0.4 | -0.3
Cc1cc(C)cc(-n2nnnc2-c2cn(C)nc2C(F)(F)F)c1 | -0.4 | i | -1.4 | 7.5* | 0.5 | 3.2
CCc1ccc(Nc2n[n+](-c3ccccc3)c(-c3ccc(C(=O)O)cc3)s2)cc1 | 1.2 | i | 3.0 | 0.1 | 2.6 | -1.6
O=S1(=O)CC(N2CCN(Cc3ccccc3F)CC2)CN1Cc1cn(Cc2ccc(C(F)(F)F)cc2)nn1 (stereo not drawn) | 0.0 | i | 4.2 | / | 7.5 | 21.0*
CCOC(=O)[C@@]12CCCC=C1N(CCc1ccc(Cl)cc1)C(=O)[C@H]2CC(=O)NCc1ccc(C)o1 | 0.4 | / | 1.3 | / | 2.3 | -2.8
Cc1ccc([N+](=O)[O-])cc1NC(=O)c1cccnc1 | -0.5 | i | 5.0 | -1.0 | -5.2 | 38.8*
C=C(NC(=O)C(=C)NC(=O)c1csc(C2=NC3c4csc(n4)C4NC(=O)c5csc(n5)C(C(C)(O)C(C)O)NC(=O)C5CSC(=N5)/C(=C/C)NC(=O)C(C(C)O)NC(=O)c5csc(n5)C3(CC2)NC(=O)C(C)NC(=O)C(=C)NC(=O)C(=C)NC(=O)C(C(C)C)NC2C=Cc3c(C(C)O)cc(nc3C2O)C(=O)OC4C)n1)C(N)=O (stereo not drawn) | -0.1 | i | 7.4 | -0.6 | 32.2* | -2.0
CCOc1ccc(OCCCC(=O)N(C)CC(=O)Nc2ccc(N3CCOCC3)cc2)cc1 | 0.7 | i | -4.3 | -1.1 | 2.0 | 13.8
Cc1cc(C)n(-c2ccc(F)cc2)c(=O)c1C(=O)O | -0.6 | i | 10.7 | 2.7 | 5.3 | 23.0*
CC1CCN(C(=S)c2cn(Cc3cccc(F)c3)c3ccccc23)CC1 | 0.4 | i | -2.8 | -1.6 | 2.2 | 29.5*
CCCCOc1ccc(/C=C/C(=O)Nc2ccc(C(N)=O)cc2)cc1 | 0.4 | i | 1.9 | -4.8 | 1.8 | 4.6
O=C(c1ccc(CNS(=O)(=O)c2ccccc2)cc1)N1CCN(c2ccccn2)CC1 | 0.2 | i | 13.1 | 4.0 | 3.1 | 23.1*
COc1cc(C(=O)OCC(=O)c2cc(C)n(CC3CCCO3)c2C)cc(OC)c1C (stereo not drawn) | 0.4 | i | 4.4 | 4.7 | -1.1 | 20.9*
CC(C)(C)c1ccc(S(=O)(=O)N2CCN(C(=O)C(=O)c3cccc(C(F)(F)F)c3)CC2)cc1 | -0.9 | / | 2.6 | / | -2.3 | -3.2
CC1Sc2ccccc2N(Cc2ccccc2)C1=O (stereo not drawn) | 0.4 | i | 0.4 | 0.7 | -0.7 | -0.7

High-throughput results deposited in PubChem BioAssay by several laboratories.
